Bioassay records (PubChem)
An excerpt weighted towards active compounds, which were near 0.52% of everything screened.
GLS inh: inhibitors of human glutaminase (GLS); O94925; GLS enzymatic activity, qHTS titration; Potency, µM (titrated, usually from 45.5 µM), for the others: at the highest dose activity change, negative = inhibition, hits mostly inhibitors; hit rate 0.21% among 410,000; AID 624170; note: % is set by controls: 0 for no effect and ±100 for the full control effect
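Compounds were pin-transferred onto hKGA, after which L-glutamine (1 mM solution) and a detection mix of glutamate oxidase, HRP and Amplex Red were added. Initial and 30 min RT fluorescence reads were collected.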
USP2a block: blocks human ubiquitin-specific protease USP2a. O75604. USP2 core, Ub-CHOP2 coupled fluorogenic reporter, 485/531. Potency, µM (series often up to 38.3 µM), inactives show at the highest dose activity change, negative = inhibition, actives largely listed as inhibitors. hit rate 0.01% among 330,000;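 note: plate controls were DMSO wells for no effect and full inhibition by NEM control for full effect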
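Deubiquitinase activity read as fluorescence (485/531 nm) after Ub-CHOP2 cleavage activates the enterokinase reporter on its substrate; USP2 core 10nM, Ub-CHOP2 and substrate 25nM each, 30min compound preincubation then 60min RT; data normalized to NEM, curves fitted.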
GCN5L2 inh: inhibitors of human GCN5L2 histone acetyltransferase | Q92830 | GCN5L2 HAT assay, ThioGlo1 CoA-SH fluorescence | Potency, µM (top dose mostly 58.9 µM), without a hit: top-dose activity change, negative = inhibition, usual class: inhibitors | hit rate 0.21% among 390,000 | AID 504327; note: % is set by controls: 0 for no effect and ±100 for the full control effect
Target sequence (Q92830 whole entry, looked up): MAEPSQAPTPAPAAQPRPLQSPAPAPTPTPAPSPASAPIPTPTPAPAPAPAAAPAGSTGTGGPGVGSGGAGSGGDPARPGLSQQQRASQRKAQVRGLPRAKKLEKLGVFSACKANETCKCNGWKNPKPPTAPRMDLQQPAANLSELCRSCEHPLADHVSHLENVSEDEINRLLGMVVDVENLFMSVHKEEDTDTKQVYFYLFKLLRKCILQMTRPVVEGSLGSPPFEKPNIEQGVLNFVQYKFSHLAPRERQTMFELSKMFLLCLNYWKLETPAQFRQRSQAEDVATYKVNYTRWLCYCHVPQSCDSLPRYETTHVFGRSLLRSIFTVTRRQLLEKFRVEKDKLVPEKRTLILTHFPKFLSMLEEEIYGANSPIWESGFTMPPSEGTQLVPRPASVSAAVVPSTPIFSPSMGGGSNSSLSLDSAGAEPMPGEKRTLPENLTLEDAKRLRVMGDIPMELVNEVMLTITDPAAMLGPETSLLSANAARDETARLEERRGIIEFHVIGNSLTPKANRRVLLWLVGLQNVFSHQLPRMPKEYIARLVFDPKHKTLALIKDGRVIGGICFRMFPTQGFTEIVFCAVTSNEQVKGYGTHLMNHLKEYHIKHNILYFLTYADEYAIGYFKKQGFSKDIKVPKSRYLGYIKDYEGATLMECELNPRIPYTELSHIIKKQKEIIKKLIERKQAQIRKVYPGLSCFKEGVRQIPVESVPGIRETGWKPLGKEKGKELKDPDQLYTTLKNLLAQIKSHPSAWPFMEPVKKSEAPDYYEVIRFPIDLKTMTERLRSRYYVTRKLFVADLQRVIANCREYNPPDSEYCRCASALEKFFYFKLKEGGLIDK
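Titration-based screen in which CoA formation is detected via maleimide probe ThioGlo1 (50uM) turning fluorescent on thiol reaction; substrates H3(1-25) 75uM and acetyl-CoA 70uM, GCN5L2 20nM, 20 min incubation at room temperature.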
PGK inhibitor: blocks T. brucei phosphoglycerate kinase. PGK/GAPDH coupled, Kinase-Glo luminescence, 60 min. Potency, µM (doses to about 57.5 µM), inactives show at the top dose activity change, negative = inhibition, actives largely listed as inhibitors. hit rate 0.043% among 380,000. P07378; note: % is set by controls: 0 for no effect and ±100 for the full control effect; nearly all actives have a fitted effect of over 60% in size
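Luminescent ATP detection (Kinase-Glo Plus) follows a 60-minute room-temperature incubation, with wells lacking PGK as controls. Buffer: 100 mM TEA (pH 7.6), 5 mM MgCl2, 0.01% Tween-20. Coupling enzyme GAPDH (100 nM final) supplies unstable 1,3-BPG in-well.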
Tb PFK inh-1: blocks T. brucei phosphofructokinase; O15648; T. brucei PFK, ADP-Glo luminescence; Potency, µM (titrated, usually from 57.5 µM), for inactives: top-dose activity, negative = inhibition, most hits filed as inhibitors; hit rate 0.17% among 330,000; AID 485367;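 note: 0% = uninhibited 1x PFK enzyme wells and -100% = no-enzyme wells; nearly all actives have a fitted effect of over 60% in size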
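Activity is normalized to no-enzyme wells (full inhibition) and 1.25 nM enzyme wells (no inhibition). Reaction: 0.5 mM F6P, 0.1 mM ATP, 45 min RT, ADP-Glo luminescence; concentration-response curves fitted and classed by quality.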
TbPFK ATP: orthogonal confirmation of T. brucei phosphofructokinase inhibitors. AID 504636. Potency, µM (top dose mostly 57.5 µM), inactives show at the top dose inhibition. shares compounds with Tb PFK inh-1. Tb PFK enzyme, ATP depletion, Kinase-Glo Plus luminescence. hit rate 47% among 1,100; calls by dose curve; note: nearly all actives have a fitted effect of over 60% in size
Tb PFK inh-2: T. brucei PFK enzyme inhibition, hit validation | shares compounds with Tb PFK inh-1 | hit rate 41% among 1,100 | purified T. brucei PFK, ADP-Glo luminescence, 45 min | AID 504637 | Potency, µM (series often up to 57.5 µM), for the others: top-dose activity change, negative = inhibition, hits mostly inhibitors;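 note: plate controls were full PFK enzyme control for no effect and no enzyme control for full effect; nearly all actives have a fitted effect of over 60% in size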
Numbers without * were called inactive; i = inactive; ? = inconclusive; · = no result shown; [ ] = another dose, or the depositor's remark. Unless noted, calls come from the whole dose curve; as a rule, active = well fitted curve in the direction sought with a large enough effect; inconclusive = small, poorly fitted or top-dose-only effect, or another doubt; inactive = no such curve, though single readings can be large; an effect the other way counts as inactive or inconclusive. Potency is the fitted concentration of half-maximal effect.

SMILES	GLS inh	USP2a block	GCN5L2 inh	PGK inhibitor	Tb PFK inh-1	TbPFK ATP	Tb PFK inh-2
N[C@@H](CCCCP(=O)(O)O)C(=O)O	·	·	-5%	·	·	·	·
COc1cc2c(cc1O)[C@H]1Cc3ccc(OC)c(O)c3CN1CC2	·	·	-59%[21.4 µM]	·	·	1%	-1%
CNCC/C=C/c1cccnc1	·	·	4%	·	·	·	·
COCCn1c(C)cc(C(=O)COC(=O)c2cc3c(s2)CCC3)c1C	-17%	-1%	-12%	-22%	?	?	-25%
C[C@@H]1NC(=O)c2cc([N+](=O)[O-])cc(I)c2OCC[C@@H](C(=O)NC(CC(=O)O)C(N)=O)NC(=O)[C@H](CCC(=O)O)NC1=O (some centres not stated)	-5%	-1%	-3%	?	-1%	·	·
CC(C)[C@H](NC(=O)[C@H](CCC(=O)O)NC(=O)[C@H](Cc1ccccc1)NC(=O)[C@H](C)NC(=O)[C@@H](N)Cc1ccc(O)cc1)C(=O)N[C@H](C(=O)NCC(N)=O)C(C)C	·	·	5%	·	·	·	·
CC(C)N(C(=O)CSc1nnc(CNc2ccc(F)cc2)o1)C(C)C	12%	0%	0%	6%	17µM*	?	?
Cc1ccc2c(c1)[C@]13CCCC[C@@H]1[C@@H](C2)N(C)CC3	-2%	·	·	·	·	·	·
COc1cc(Br)c(Br)cc1N	3%	3%	-6%	i	?	21µM*	?
C[C@@H]1O[C@@H](Oc2c(-c3ccc(O)c(O)c3)oc3cc(O)cc(O)c3c2=O)[C@H](O)[C@H](O)[C@H]1O	62%	1%	-3%	-15%	-6%	·	·
O=C(NCCc1c[nH]c2ccccc12)OCCSS(=O)(=O)O	10%	-1%	-1%	-7%	24µM*	24µM*	?
O=S(=O)(c1ccc2nc(COc3ccc(Cl)cc3Cl)[nH]c2c1)N1CCOCC1	10%	-2%	-12%	-10%	?	?	?
COc1ccc(-n2sc3ccc(F)cc3c2=O)cc1	?	0%	2.8µM*	-6%	6.7µM*	?	?
CCn1c(O)c(N=Nc2ccc(S(=O)(=O)N3CCOCC3)cc2)c(=O)n(CC)c1=S	12%	-6%	-10%	-8%	0%	·	·
CN1CCN(C(=S)c2ccc(Br)cc2)CC1	5%	4%	-4%	13%	?	12µM*	13µM*
Cc1ccccc1-c1cncnc1NCCc1cnc[nH]1	·	·	-4%	·	·	·	·
CCOc1cc(OP(=S)(OC)OC)nc(CC)n1	·	·	-14%	·	·	·	·
C=C(C)C(=O)Nc1cccc(C2=NOC3(C2)C[C@@H](C(N)=O)N(C(=O)CCCCC)C3)c1 (some centres not stated)	10µM*	8%	1%	?	2.7µM*	0.15µM*	0.24µM*
O=C(Nc1cnn(Cc2ccc(Cl)c(Cl)c2)c1)C12CC3CC(CC(C3)C1)C2	0%	5%	-8%	-6%	?	?	?
O=C(Nc1ccc2c(c1)OCCO2)c1ccc(Cl)c([N+](=O)[O-])c1	11%	1%	-7%	i	27µM*	12µM*	27µM*
O=C(Nc1nccs1)C(Cl)(Cl)Cl	8%	2%	-16%	-8%	-4%	·	·
CCCN1C(=O)S/C(=C/c2ccc(N3CCOCC3)o2)C1=O	-13%	?	-11%	2%	?	7%	-4%
O=C(c1ccccc1F)c1cn(Cc2ccccc2)c2ccccc12	-6%	-1%	1%	i	-11%	·	·
Cc1ccc(C(=O)OCC(=O)c2ccc(CC(=O)N3CCOCC3)s2)c(C)c1	42%	3%	?	-18%	?	?	?
FCCN(CCF)c1cccc(Cl)c1	0%	5%	-15%	-1%	19µM*	8.5µM*	24µM*
SMILES	GLS inh	USP2a block	GCN5L2 inh	PGK inhibitor	Tb PFK inh-1	TbPFK ATP	Tb PFK inh-2
CO/C=C(/C(=O)OC)c1ccccc1Oc1cc(Oc2ccccc2C#N)ncn1	-5%[99.4 µM]	·	·	·	·	·	·
CC1CN(c2ccc([N+](=O)[O-])cc2Cl)CCN1 (configuration not stated)	-11%	-3%	-12%	i	9.5µM*	27µM*	30µM*
Cc1ccc(C)c(OCC(=O)N2CCN(Cc3ccc4c(c3)OCO4)CC2)c1	-12%	4%	-5%	i	2%	·	·
O=C(C1CCN(S(=O)(=O)c2cccnc2)CC1)N1CCN(c2cccc(Cl)c2)CC1	3%	-4%	-10%	-2%	21µM*	?	-28%
COc1cccc(N2C(=O)/C(=C/c3ccc(C)o3)C(=O)NC2=S)c1	?	0%	-20%	·	-1%	·	·
CC(=O)Nc1c2sscc-2n(C)c1=O	·	·	-6%	·	·	·	·
O=C(Nc1ccc2ccccc2c1)c1ccccc1O	8%	-8%	-8%	-13%	?	-33%	?
C=CCNc1nc(C(=O)OCC(=O)c2ccccc2)cs1	20%	2%	?	5%	8.5µM*	7%	-8%
CN(CC(=O)NC(=O)NCc1ccco1)CC(=O)Nc1ccccc1Cl	-6%	-2%	-9%	-5%	?	·	·
CCc1cc(OC)c(CC(C)N)cc1OC (configuration not stated)	8%[99.4 µM]	·	·	·	·	·	·
CC(C)NC1C2CCC(CC2)C1(O)c1ccc(Cl)c(Cl)c1 (configuration not stated)	-8%	·	·	-6%	·	·	·
c1csc(CN2CC[C@@]3(CCCNC3)C2)n1	·	·	-2%	·	·	·	·
CCc1nn(CC(=O)N2CCC3(CC2)OCCO3)c(=O)c2cccn12	2%	6%	-5%	-7%	1%	·	·
O=C(Nc1ncc(Cc2cccc(Cl)c2)s1)C1CCCO1 (configuration not stated)	16%	0%	-3%	6%	?	17µM*	?
N#CCCn1cc(C(=O)Nc2ccccc2Cl)c(-c2ccc([N+](=O)[O-])cc2)n1	2%	0%	-2%	i	1%	·	·
CCn1c(=O)c(C(=O)Nc2nc3ccccc3[nH]2)c(O)c2ccccc21	20%	0%	-5%	1%	?	-32%	?
